# In PubChem BioAssay (Tox21):
# Records with an inconclusive call do not appear. More than one record can exist for a structure, and the calls need not agree. Activity calls are given as the source filed them. Calls follow the shape of the dose curve; as a rule, active = well fitted activation curve with a large enough effect in the repeat runs; inconclusive = weak or mixed curves; inactive = no such curve, though single readings can be large or run the other way.
# Biological target: Nuclear receptor subfamily 1 group I member 3 (Homo sapiens) (UniProt Q14994)
# Sequence (Q14994 whole entry, looked up): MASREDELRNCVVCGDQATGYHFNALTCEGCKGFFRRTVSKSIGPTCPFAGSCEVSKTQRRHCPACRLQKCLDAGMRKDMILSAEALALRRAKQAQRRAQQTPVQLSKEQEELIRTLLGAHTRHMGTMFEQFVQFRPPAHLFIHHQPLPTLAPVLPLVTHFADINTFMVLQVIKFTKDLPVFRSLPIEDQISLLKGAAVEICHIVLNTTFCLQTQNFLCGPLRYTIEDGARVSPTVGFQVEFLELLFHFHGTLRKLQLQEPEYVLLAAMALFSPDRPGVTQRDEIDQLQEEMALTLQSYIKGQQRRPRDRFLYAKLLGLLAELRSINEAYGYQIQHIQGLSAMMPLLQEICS
# Experiment: qHTS assay to identify small molecule agonists of the constitutive androstane receptor (CAR) signaling pathway (AID 1224839); also: nearly all actives have a fitted effect of over 15% in size;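 as to activation: HepG2 cells stably carrying human CAR and a CYP2B6 luciferase reporter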
# Settings: HepG2 hCAR CYP2B6-luciferase, agonist mode, 24 h; series mostly up to 92.4 µM; activation: at the top concentration
# Text: National Center for Advancing Translational Sciences [NCATS] NIH Chemical Genomics Center [NCGC] U.S. Environmental Protection Agency [EPA] National Institutes of Environmental Health Sciences [NIEHS] National Toxicology Program [NTP] Assay overview: The constitutive androstane receptor (CAR) is a nuclear receptor which regulates multiple drug metabolizing enzymes (DMEs) and transporters. Activating CAR will generally increase the transcription and subsequent translation of CYP2B6 and CYP3A4. These two DMEs represent about 50% of the drug metabolizing potential in the body. […] Recently, there have also been studies performed indicating CARs role in energy metabolism and cancer therapy. Therefore, inducing CARs activity could have a potential effect on diabetes and cancer. Identifying environmental toxins and compounds which modulate CAR, through the use of the Tox21 10K compound collection, will be an important step in determining the toxicity and potential therapeutic effects these factors will have on the human body.
# Assay Protocol Summary: A double-stable (hCAR and CYP2B6-2.2kb) transfected cell line, derived from human hepatoma (HepG2) cells, was utilized for the duration of the quantitative high-throughput screens. The HepG2-CYP2B6-hCAR cells suspended in DMEM culture medium supplemented with 10% FBS, 5 ug/mL blasticidin, 0.5 mg/mL geneticin, 100 U/mL penicillin and 100 ug/mL streptomycin were dispensed at 2500 cells/4 uL/well in 1536-well white solid bottom plates using a Multidrop Combi. After the assay plates were incubated at 37 C/5% CO2 for 4 hrs, 23 nL of compounds at 15 concentrations (from 5-48 columns) or positive control (from 1 to 4 columns) were transferred to the assay plates using a Pintool station. One uL of PK11195, was added using a Flying Reagent Dispenser to generate a final concentration of 0.75 uM PK11195 inside each well. After a 24 hr incubation period at 37 C/5% CO2, four uL of ONE-Glo reagent was added into the assay plates using a Flying Reagent Dispenser. After a 30 min incubation period at room temperature, the luminescence intensity in the assay plates was measured using a ViewLux plate reader.
# % is scaled to controls: 0 for no effect and ±100 for the full control effect; potency is read from the fitted curve at half-maximal effect.
Compound,activation,Potency
CC(=O)NCCO,6.53% (inactive),–
COC(=O)CC(C(C)=O)C(=O)OC (stereo not given),-0.615% (inactive),–
CC1C(C)(C)C2=C(C(=O)CCC2)C1(C)C (stereo not given),-1.51% (inactive),–
O=C(Nc1ccc(C(=O)O)c(O)c1)c1ccccc1,2.18% [at 42.5 µM] (inactive),–
O=C(O)c1cccc(C[C@@H]2COc3ccc(OCc4nc5cc(F)ccc5s4)cc3[C@@H]2O)c1,5.9% (inactive),–
C/C(C=O)=C\c1ccccc1,-1.64% (inactive),–
CCCCCCCCCCCCCCN(C)C,-0.414% [at 19 µM] (inactive),–
CCCCCCC(O)CCCCCCCCCCC(=O)OC (stereo not given),-0.482% (inactive),–
O=c1[nH]c2cc(C(F)(F)F)c(N3CCOCC3)cc2n(CP(=O)(O)O)c1=O,-2.04% [at 42.5 µM] (inactive),–
O[C@@H](CNC[C@H](O)[C@H]1CCc2cc(F)ccc2O1)[C@@H]1CCc2cc(F)ccc2O1,-23.2% [at 42.5 µM] (inactive),–
CC(=O)Oc1cccc(O)c1,0.881% [at 42.5 µM] (inactive),–
C1CCCCC1,-1.86% (inactive),–
CC(C)(C(=O)c1cccnc1)c1cccnc1,0.184% [at 42.5 µM] (inactive),–
Cc1cc(CCCOc2c(C)cc(-c3noc(C(F)(F)F)n3)cc2C)on1,–,23.7 µM (active)
CCCCCCC(CO)CCCC (stereo not given),-1.95% (inactive),–
C=C(C)C(=O)OCCC(F)(F)C(F)(F)C(F)(F)C(F)(F)C(F)(F)C(F)(F)F,-1.47% (inactive),–
Cc1cn([C@H]2C[C@H](F)[C@@H](CO)O2)c(=O)[nH]c1=O,-0.0373% [at 42.5 µM] (inactive),–
O=C(NC(Cc1cc(=O)[nH]c2ccccc12)C(=O)O)c1ccc(Cl)cc1 (stereo not given),-0.534% [at 42.5 µM] (inactive),–
CC(C)COC(=O)COc1cc(Cl)c(Cl)cc1Cl,0.211% (inactive),–
CCN(CC)CC(=O)Nc1c(C)cccc1C(=O)OC,–,23.7 µM (active)

Compound,activation,Potency
Cc1cc([N+](=O)[O-])ccc1N,6.9% (inactive),–
COc1ccc(N)c([N+](=O)[O-])c1,3.83% (inactive),–
CCN(Cc1cccc(S(=O)(=O)O)c1)c1ccc(C(=C2C=CC(=[N+](CC)Cc3cccc(S(=O)(=O)O)c3)C=C2)c2ccccc2S(=O)(=O)[O-])cc1,-17.1% [at 42.5 µM] (inactive),–
CC(=O)OCCC1CCCCC1,-0.496% (inactive),–
CC(C)N(C)C,1.28% (inactive),–
O=C1NC(=O)c2cccc3cccc1c23,4.36% (inactive),–
COc1ccc2nc(S(=O)Cc3ncc(C)c(OC)c3C)[nH]c2c1 (stereo not given),–,60.4 µM (active) and inactive
CCCCCCCC(=O)OCCCCCC,-2.46% (inactive),–
O=C(O)CNC(=O)c1ccccc1I,-0.615% [at 42.5 µM] (inactive),–
CC(C)Cc1ccc(CC(=O)O)cc1,0.0781% [at 42.5 µM] (inactive),–
CCCCC[C@H](O)/C=C/[C@H]1[C@H](O)CC(=O)[C@@H]1C/C=C\CCCC(=O)O,-0.251% [at 42.5 µM] (inactive),–
Cc1cc(CCC(=O)OCCOCCOCCOC(=O)CCc2cc(C)c(O)c(C(C)(C)C)c2)cc(C(C)(C)C)c1O,2.25% (inactive),–
CC1=C2[C@@H]([C@H](C)CC[C@H]2/C=C(\C)C(=O)O)[C@H](O)C1,-0.184% (inactive),–
O=C(C(=O)c1ccco1)c1ccco1,7.93% (inactive),–
N[C@@H](Cc1cc(I)c(O)c(I)c1)C(=O)O,-1.86% [at 42.5 µM] (inactive),–
O=C(O)CO,-0.14% (inactive),–
COC(=O)C1=C(C)NC(C)=C(C(=O)OC(C)(C)CN(C)CCC(c2ccccc2)c2ccccc2)C1c1cccc([N+](=O)[O-])c1 (stereo not given),-1.06% [at 42.5 µM] (inactive),–
Cc1ccccc1S(N)(=O)=O,-0.0259% (inactive),–
Nc1ccn([C@H]2CS[C@@H](CO)O2)c(=O)n1,-0.0014% (inactive),–
SCCc1cnccn1,0.685% (inactive),–
